RE007 growth inh = less growth of the S. pombe RE007 Vpr strain; Potency, µM (series often up to 92.2 µM), without a hit: at the highest dose activity change, negative = less growth, most hits filed as inhibitors; 360,000 tested, 0.21% active; S. pombe RE007 Vpr strain, BacTiter-Glo ATP luminescence, 24 h; active = well fitted falling curve with a large enough effect; inconclusive = small, poorly fitted or top-dose-only effect; inactive = no such curve, though single readings can be large or run the other way; note: nearly all actives have a fitted effect of over 50% in size
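Fission yeast strain RE007, carrying one chromosomally integrated HIV-1 vpr copy, was seeded at OD 0.01 in PMG+AL medium with 23 nL pinned compound. After 24 h at 30 °C and 99% humidity, viability was read by BacTiter-Glo luminescence.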
TbPYK inhibitor = inhibitors of Trypanosoma brucei pyruvate kinase; Potency, µM (series often up to 76.8 µM), without a hit: at the top dose activity, negative = inhibition, most hits filed as inhibitors; Q57TT1; TbPYK enzyme, Kinase-Glo Plus ATP luminescence, 45 min; 410,000 tested, 0.12% active; AID 624173; note: nearly all actives have a fitted effect of over 50% in size
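TbPYK + substrate in 50 mM TEA pH 7.2, 100 mM KCl, 10 mM MgCl2, 0.05% BSA, 0.01% Tween-20; cpd pinned; ADP 130 uM final; 45 min RT; Kinase-Glo Plus 10 min; luminescence endpoint.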
Giardia FBPA inh-1 = Giardia lamblia aldolase inhibition; purified Giardia FBPA; Potency, µM (top dose mostly 59.6 µM), inactives show at the top dose activity, negative = inhibition, hits mostly inhibitors; 290,000 tested, 0.71% active; A8B2U2; note: nearly all actives have a fitted effect of over 55% in size
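Giardia FBPA (40 nM reagent) was preincubated 10 min at RT with compound (up to 57.5 uM final), then substrate plus GAPDH/TPI/NAD/arsenate coupling system with diaphorase/resazurin was added; resorufin fluorescence (525/598 nm) was read after 20 min.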
LmPK inh = inhibitors of Leishmania mexicana pyruvate kinase. Q27686. purified LmPK, Kinase-Glo ATP luminescence, 1 h. Potency, µM (doses to about 57.5 µM), without a hit: top-dose activity change, negative = inhibition, hits mostly inhibitors. 290,000 tested, 0.37% active
Target sequence (Q27686 whole entry, looked up): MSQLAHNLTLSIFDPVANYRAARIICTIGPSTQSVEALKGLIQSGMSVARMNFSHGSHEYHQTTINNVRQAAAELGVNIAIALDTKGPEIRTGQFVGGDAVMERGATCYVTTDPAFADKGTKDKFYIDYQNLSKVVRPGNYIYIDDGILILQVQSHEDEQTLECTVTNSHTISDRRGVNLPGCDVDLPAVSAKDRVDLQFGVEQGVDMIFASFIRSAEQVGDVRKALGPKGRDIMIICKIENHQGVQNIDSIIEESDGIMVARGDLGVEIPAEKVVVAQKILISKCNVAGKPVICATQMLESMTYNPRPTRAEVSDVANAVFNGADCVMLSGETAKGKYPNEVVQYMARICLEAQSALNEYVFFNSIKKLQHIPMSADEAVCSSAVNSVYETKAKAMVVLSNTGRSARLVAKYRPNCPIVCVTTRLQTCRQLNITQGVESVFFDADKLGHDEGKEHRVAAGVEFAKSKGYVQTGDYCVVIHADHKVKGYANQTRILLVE
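qHTS format; LmPK 0.1 nM; substrates PEP 0.5 mM and ADP 0.1 mM. One-hour room-temperature incubation, then coupled luciferase luminescence; 0.5 nM enzyme wells mark activation.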
Giardia growth = Giardia lamblia growth inhibition; Giardia lamblia trophozoite growth inhibition; Potency, µM (highest dose often 57.5 µM), for the others: top-dose activity change, negative = inhibition, usual class: inhibitors; shares compounds with Giardia FBPA inh-1; 1,500 tested, 5% active;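 note: trophozoites exposed to compound for 48 h at 37 °C; nearly all actives have a fitted effect of over 70% in size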
Mammalian tox = mammalian cytotoxicity of Giardia aldolase inhibitor hits. 1,500 tested, 4% active. Potency, µM (doses to about 57.5 µM), inactives show top-dose viability change, negative = toxicity, hits mostly inhibitors. AID 2786. shares compounds with Giardia FBPA inh-1. mammalian cell viability counter-screen, qHTS;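 note: Chinese hamster ovary cells used as mammalian cytotoxicity surrogate; viability measured as cellular ATP by luminescence; compound exposure lasted 48 h before reading; nearly all actives have a fitted effect of over 60% in size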
Giardia FBPA inh-2 = confirmation of Giardia fructose-bisphosphate aldolase inhibitors | shares compounds with Giardia FBPA inh-1 | purified Giardia aldolase enzyme activity, qHTS | Potency, µM (series often up to 57.5 µM), without a hit: at the top dose activity change, negative = inhibition, most hits filed as inhibitors | 1,500 tested, 5% active; note: nearly all actives have a fitted effect of over 45% in size
Rabbit aldolase = rabbit FBP aldolase inhibition by Giardia aldolase hits | shares compounds with Giardia FBPA inh-1 | Rabbit muscle FBPA enzyme inhibition, selectivity counter-screen | Potency, µM (series often up to 57.5 µM), without a hit: at the top dose activity, negative = inhibition, most hits filed as inhibitors | 1,500 tested, 4% active; note: nearly all actives have a fitted effect of over 60% in size
GAPDH coupling = GAPDH inhibition flagged for Giardia aldolase hits; shares compounds with Giardia FBPA inh-1; GAPDH coupling enzyme counterscreen, biochemical, qHTS; Potency, µM (series often up to 57.5 µM), without a hit: top-dose activity change, negative = inhibition, hits mostly inhibitors; 1,500 tested, 6% active; AID 2795; note: nearly all actives have a fitted effect of over 55% in size
Active calls of the source: *; [ ] = dose if it differs, or a comment. Only some compounds are listed: those with a hit (about 0.95% of all), similar ones and a draw of the others. Unless noted, calls come from the whole dose curve; as a rule, active = well fitted curve in the direction sought with a large enough effect; inconclusive = small, poorly fitted or top-dose-only effect, or another doubt; inactive = no such curve, though single readings can be large; an effect the other way counts as inactive or inconclusive. % is set by controls: 0 for no effect and ±100 for the full control effect; potency is the fitted concentration of half-maximal effect.

`CC1(C)OC2C(CO)OC(n3cnc4c(=S)nc[nH]c43)C2O1` (stereo unspecified) gave RE007 growth inh 12%, TbPYK inhibitor -21%, Giardia FBPA inh-1 4.5µM*, LmPK inh 7%, Giardia growth -25%[38.3 µM], Mammalian tox inconclusive, Giardia FBPA inh-2 -4%, Rabbit aldolase -2% and GAPDH coupling 1%.
For Cc1cccc(/C(N)=N/OC(=O)c2ccoc2C)c1 the results were RE007 growth inh -20%, TbPYK inhibitor -33%, Giardia FBPA inh-1 3% and LmPK inh 0%.
Screening COc1ccc(C2/C=C\CN(CC3CC3)C(Cc3ccccc3)C(=O)N2Cc2ccc(F)cc2)cc1 (stereo unspecified) returned Giardia FBPA inh-1 0%.
Cc1[nH]n(-c2ccccc2)c(=O)c1N=Nc1ccccc1O was read as RE007 growth inh 6%, TbPYK inhibitor 0%, Giardia FBPA inh-1 -8% and LmPK inh 6%.
`CC(=O)OC[C@H]1O[C@@H](O/N=C\[C@@H](C)[C@H](OCc2ccccc2)C(C)C)[C@H](OC(C)=O)[C@@H](OC(C)=O)[C@H]1OC(C)=O` gave Giardia FBPA inh-1 -2%[12.9 µM].
N[C@@H](C(=O)N[C@H]1C(=O)N2C(C(=O)O)=C(Cl)CC[C@H]12)c1ccccc1 was read as TbPYK inhibitor 3%.
`CCOc1ccc(N2CSC3=C(C#N)C(c4ccco4)CC(=O)N3C2)cc1` (stereo unspecified) gave RE007 growth inh -2%, TbPYK inhibitor -6%, Giardia FBPA inh-1 7.9µM*, LmPK inh 5%, Giardia growth 44%, Mammalian tox -3%, Giardia FBPA inh-2 inconclusive, Rabbit aldolase inconclusive and GAPDH coupling inconclusive.
Screening NS(=O)(=O)c1ccc(NC(=S)NCc2ccc(Cl)cc2)cc1 returned RE007 growth inh -13%, TbPYK inhibitor -29%, Giardia FBPA inh-1 16µM*, LmPK inh 1%, Giardia growth -8%[10.4 µM], Mammalian tox -9%, Giardia FBPA inh-2 -6%, Rabbit aldolase 2% and GAPDH coupling 9%.
Screening CN(C)C(=O)c1ccc(-c2ccc3ncnc(NCc4cccs4)c3c2)cc1 returned Giardia FBPA inh-1 -6%.
For c1ccc2c(C3=NNC(=NC4CC4)SC3)c[nH]c2c1 the results were RE007 growth inh -3%, TbPYK inhibitor -11%, Giardia FBPA inh-1 -4% and LmPK inh -25%.
`O=C(NN1C(=O)/C(=C/C=C/c2ccco2)SC1=S)c1ccncc1` gave RE007 growth inh 7%, TbPYK inhibitor -23%, Giardia FBPA inh-1 7.1µM*, LmPK inh -9%, Giardia growth -21%[38.3 µM], Mammalian tox -15%, Giardia FBPA inh-2 inconclusive, Rabbit aldolase inconclusive and GAPDH coupling -27%.
For COC(=O)c1cc(C)nc2c1C(=O)C(=O)C=C2N1CCOCC1 the results were RE007 growth inh -2%, TbPYK inhibitor -12%, Giardia FBPA inh-1 0.25µM*, LmPK inh -10%, Giardia growth 25µM*, Mammalian tox 20µM*, Giardia FBPA inh-2 1.3µM*, Rabbit aldolase 1.4µM* and GAPDH coupling 1.4µM*.
`S=c1[nH]nc(-c2cccc(Cl)c2)n1Cc1ccccc1` gave RE007 growth inh 4%, TbPYK inhibitor inconclusive, Giardia FBPA inh-1 1% and LmPK inh inconclusive.
Cc1nn(C)c(C(=O)NC(=S)Nc2ccc([N+](=O)[O-])cc2)c1Cl was read as RE007 growth inh 7%, TbPYK inhibitor 1%, Giardia FBPA inh-1 13µM*, LmPK inh 1%, Giardia growth -1%[10.4 µM], Mammalian tox -9%, Giardia FBPA inh-2 5%, Rabbit aldolase 7% and GAPDH coupling 17%.
`CCOc1ccc(OCCOCCN2CCCC2)cc1` gave RE007 growth inh 2%, TbPYK inhibitor 6%, Giardia FBPA inh-1 28µM*, LmPK inh 0%, Giardia growth inconclusive, Mammalian tox 9%, Giardia FBPA inh-2 9%, Rabbit aldolase 20% and GAPDH coupling 0%.
For Cc1cccc(NC(=O)C(=O)NCCc2csc(-c3ccc(C(F)(F)F)cc3)n2)c1C the results were TbPYK inhibitor 1%.
`O=C(NC1CCCCCC1)C(=S)NC1CCCCC1` gave RE007 growth inh -1%, TbPYK inhibitor -1%, Giardia FBPA inh-1 18µM*, LmPK inh 4%, Giardia growth inconclusive, Mammalian tox 7%, Giardia FBPA inh-2 -8%, Rabbit aldolase 1% and GAPDH coupling 3%.
`C[C@@H]1CCCCO[C@@H](CN(C)C(=O)Nc2ccccc2)[C@@H](C)CN([C@H](C)CO)C(=O)c2cc(N(C)C)ccc2O1` gave RE007 growth inh -4% and TbPYK inhibitor -15%.
Screening CCC(C)C(N)C(=O)NC(CC(N)=O)C(=O)NC(CC(C)C)C(=O)NC(CCCCN)C(=O)NC(C)C(=O)NC(CC(C)C)C(=O)NC(C)C(=O)NC(C)C(=O)NC(CC(C)C)C(=O)NC(C)C(=O)NC(CCCCN)C(=O)NC(CCCCN)C(=O)NC(C(=O)NC(CC(C)C)C(N)=O)C(C)CC (stereo unspecified) returned Giardia FBPA inh-1 0%.
`CO[C@H]1COC(=O)C/C=C\[C@@H](C)COC(=O)[C@H]2CCCN2C(=O)C/C=C\[C@H]1C` gave Giardia FBPA inh-1 0%[12.9 µM].
`O=C(NC(=S)Nn1cnnc1)c1ccccc1Br` gave RE007 growth inh 7%, TbPYK inhibitor -9%, Giardia FBPA inh-1 11µM*, LmPK inh 1%, Giardia growth inconclusive, Mammalian tox -3%, Giardia FBPA inh-2 3%, Rabbit aldolase 5% and GAPDH coupling 16%.
